This is one part of a sample in which hits are shown more often than they occur.
GluA2 TARP mod = modulators of AMPA receptor GluA2-stargazin complexes. O88602+P19491. HEK293 GluA2+stargazin, membrane potential dye (FDSS), glutamate EC50; hits were called plate by plate, in both directions. calls only at 30 µM. 40,000 tested, 3.5% active. AID 1259245;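 active = any of four per-well response measures lying three or more SD from its plate-wide compound average, in either direction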
Target sequence (O88602 whole entry, looked up): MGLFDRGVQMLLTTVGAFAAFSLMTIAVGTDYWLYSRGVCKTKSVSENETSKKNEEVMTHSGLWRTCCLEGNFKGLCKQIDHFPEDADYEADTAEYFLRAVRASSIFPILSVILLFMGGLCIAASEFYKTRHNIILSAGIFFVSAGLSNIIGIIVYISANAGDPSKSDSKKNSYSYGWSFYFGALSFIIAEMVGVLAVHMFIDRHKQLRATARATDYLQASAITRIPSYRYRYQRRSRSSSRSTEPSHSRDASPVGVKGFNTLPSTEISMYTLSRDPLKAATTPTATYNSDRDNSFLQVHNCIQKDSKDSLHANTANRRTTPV
Target sequence (P19491 whole entry, looked up): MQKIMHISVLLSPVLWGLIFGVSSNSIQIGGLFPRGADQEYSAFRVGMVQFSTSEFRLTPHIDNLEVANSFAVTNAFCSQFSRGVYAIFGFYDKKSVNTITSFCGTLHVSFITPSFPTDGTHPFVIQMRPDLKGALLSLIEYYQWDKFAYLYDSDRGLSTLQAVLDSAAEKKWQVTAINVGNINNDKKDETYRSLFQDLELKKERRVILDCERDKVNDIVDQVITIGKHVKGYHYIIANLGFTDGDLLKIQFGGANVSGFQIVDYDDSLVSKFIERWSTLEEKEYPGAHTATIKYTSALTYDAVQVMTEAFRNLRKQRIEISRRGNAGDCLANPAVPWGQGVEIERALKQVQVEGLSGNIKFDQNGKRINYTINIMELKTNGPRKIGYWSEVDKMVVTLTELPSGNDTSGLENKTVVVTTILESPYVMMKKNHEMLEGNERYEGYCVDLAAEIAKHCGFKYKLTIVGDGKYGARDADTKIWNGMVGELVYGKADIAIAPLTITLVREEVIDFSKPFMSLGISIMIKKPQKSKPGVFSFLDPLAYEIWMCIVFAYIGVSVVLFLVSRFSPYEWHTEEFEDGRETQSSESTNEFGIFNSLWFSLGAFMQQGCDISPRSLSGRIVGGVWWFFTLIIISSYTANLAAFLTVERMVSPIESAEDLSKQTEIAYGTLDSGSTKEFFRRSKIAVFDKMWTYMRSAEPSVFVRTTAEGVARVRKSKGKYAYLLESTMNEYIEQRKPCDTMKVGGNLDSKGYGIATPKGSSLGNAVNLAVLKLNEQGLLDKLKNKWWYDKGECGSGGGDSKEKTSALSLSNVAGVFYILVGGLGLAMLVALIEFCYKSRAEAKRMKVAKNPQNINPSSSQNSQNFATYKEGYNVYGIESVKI
GIRK2 act = GIRK2 channel activators by thallium flux. P48051. HEK293 GIRK2/NPY4 cells, thallium flux fluorescence. activation (% efficacy), % for hits at 37.5 µM. 34,000 tested, under 10 active;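 active = primary screen hit, no activity in plain HEK293 cells, and in GIRK2-only cells above 5% efficacy rising with concentration; inactive = the rest, including fluorescent compounds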;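 note: efficacy is normalized control-subtracted fluorescence 15 s after thallium addition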
Numbers without * were called inactive; i = inactive; . = not tested or not shown; + = active, no number.

SMILES | GluA2 TARP mod | GIRK2 act
O=C(Nc1cc(C(F)(F)F)cc(C(F)(F)F)c1)C1CCCN(c2ccc(-n3cccn3)nn2)C1 (stereo not given) | i | i
CCCNC(=O)Cn1nc2c(c1NC(=O)CCc1ccc(OC)cc1)CSC2 | + | i
O=C(COc1ccccc1C1CC(c2cccs2)=NN1C(=O)c1ccccc1)N1CCCC1 (stereo not given) | i | .
COc1cc(C(=O)Nc2nnc(-c3ccc(C)cc3C)o2)cc(OC)c1OC | i | .
O=C(NCc1ccncc1)C(=O)Nc1ccc(F)c([N+](=O)[O-])c1 | i | i
O=C(Cn1cnc(-c2ccccc2)cc1=O)NCCC(c1ccccc1)c1ccccc1 | i | i
Cc1ccc2nc(N(Cc3cccnc3)C(=O)CN3C(=O)c4ccccc4C3=O)sc2c1 | i | .
Cc1ccc(OCC(O)Cn2c(N3CCCC3)nc3c2c(=O)n(C)c(=O)n3C)cc1C (stereo not given) | i | .
CCOc1ccc(OCC(=O)N2CCN(c3ncnc4c3nnn4-c3ccc(Cl)cc3)CC2)cc1 | i | .
c1ccn2cc(CSc3cc(N4CCOCC4)ncn3)nc2c1 | + | i
Cc1ccc(S(=O)(=O)N2CCCc3ccc(NS(=O)(=O)c4ccccc4)cc32)cc1 | + | i
CCc1ccc(-c2cc3c(=O)n(Cc4nc(-c5ccc(OC)cc5OC)no4)ccn3n2)cc1 | i | i
CSc1ccccc1NC(=O)C(=O)NCC1(c2cccs2)CCCC1 | . | i
COc1ccc(-c2ccc(=O)n(CCNS(=O)(=O)c3ccc(OC)cc3OC)n2)cc1 | i | .
CNC(=O)Cc1csc(NC(=O)Cc2csc(Nc3ccccc3)n2)n1 | i | i
COC(=O)c1ccc2c(=O)n(Cc3ccc(C(=O)NCCCN4CCOCC4)cc3)c(=S)[nH]c2c1 | + | i
COc1ccc(C(=O)NCCC2=CCCCC2)cc1 | i | i
COc1cn(CC(=O)NC2CCCCC2)c(CSc2ccccc2)cc1=O | + | .
Cn1cccc1C(O)CNC(=O)C1CCCCC1 (stereo not given) | i | i
COc1ccccc1CCNC(=O)CC1CCCCN1S(=O)(=O)c1ccc(C)cc1 (stereo not given) | + | .
O=[N+]([O-])c1cccc(NS(=O)(=O)c2ccc3ccccc3c2)c1 | + | .
COc1ccc(OC)c2sc(N(CCN(C)C)C(=O)c3cc(C)nn3C)nc12 | + | i
O=C(NCCOc1cccc(C(F)(F)F)c1)c1ccc([N+](=O)[O-])cc1 | + | i
CCN(Cc1ccccc1)C(=O)C(=O)c1c[nH]c2ccccc12 | + | .
COc1cc([N+](=O)[O-])cc2cc(C(=O)N3CCN(c4cccc(C(F)(F)F)c4)CC3)c(=O)oc12 | + | i
SMILES | GluA2 TARP mod | GIRK2 act
CCCNC(=O)c1ccc(Cn2c(SCC(=O)NC(C)C)nc3ccccc3c2=O)cc1 | i | i
CCc1ccccc1NC(=O)C(=O)NCCc1ccc(Cl)cc1 | i | i
COCCn1c(=O)c2c(nc3n2CCN3c2cccc(C)c2C)n(C)c1=O | i | .
O=S(=O)(/C=C/c1ccccc1)N1CCC(COCc2ccc(Cl)cc2)CC1 | i | i
Cc1c(Cl)cccc1S(=O)(=O)NCC(O)c1ccsc1 (stereo not given) | i | i
CSc1ccc(CC(=O)Nc2nc(-c3ccccc3)cs2)cc1 | i | .
NC(=O)C1CCN(C(=O)c2csc(Nc3ccc(OC(F)F)cc3)n2)CC1 | i | i
Cc1nnc(NC(=O)Cn2nc(-c3ccc4c(c3)OCO4)ccc2=O)s1 | i | i
COCCn1nc(-c2ccc(Cl)cc2)ccc1=O | i | i
Cc1ccc(CNS(=O)(=O)c2cc3c4c(c2)CCC(=O)N4CCC3)cc1 | i | i
CN(C)c1cccc(C(=O)NCC2CCN(S(=O)(=O)C3CC3)CC2)c1 | i | i
CCOc1ccc2ccccc2c1C(=O)NCc1nc(C)no1 | . | i
COc1ccc(C2(CNC(=O)c3ccc(Cl)c(Cl)c3)CCOCC2)cc1 | + | .
CCOC(=O)c1sc2cccc(F)c2c1S(=O)(=O)Nc1cc(Cl)c(OC)cc1OC | + | .
O=C(CSc1nccn(-c2ccc(Cl)cc2)c1=O)Nc1ccc(F)cc1F | + | .
CCCC(=O)NCc1cc(-c2nn(C)c(=O)c3ccccc23)ccc1OC | i | .
COc1ccc(C(CNC(=O)c2cc(OC)cc(OC)c2)N2CCOCC2)cc1 (stereo not given) | i | .
COc1ccc2sc(N(CCN3CCOCC3)C(=O)c3cccc(F)c3)nc2c1 | i | i
CCn1c(SCc2nc(-c3ccc(OC)cc3OC)no2)nc2ccccc2c1=O | i | .
CC(C)NC(=O)CSc1nnc2n(Cc3ccccc3)c(=O)c3ccc(C(=O)NC(C)C)cc3n12 | + | i
CSc1ccccc1CN1CCC(CNC(=O)c2cnc3ccccc3n2)CC1 | i | i
O=C(Nc1nnc(Cc2cccs2)o1)c1ccco1 | i | i
CCN1C(=O)Cc2cc(NC(=O)Nc3cc(Cl)ccc3OC)ccc21 | i | i
Cc1ccc(C(CNC(=O)COc2ccc3ccccc3c2)N2CCOCC2)cc1 (stereo not given) | + | i
O=C(CCc1ccccc1)NCCn1ncc2c(N3CCCC3)ncnc21 | i | i
SMILES | GluA2 TARP mod | GIRK2 act
CCn1nccc1C(=O)Nc1nnc(-c2ccc(OC)cc2OC)o1 | + | i
COc1ccc(-c2c(C)nn3c(N4CCN(Cc5ccccc5)CC4)cc(C)nc23)cc1OC | + | i
O=[N+]([O-])c1ccc(C2=NCCN2)cc1 | + | .
C=CCN1CC(c2nc3ccccc3n2C(C)c2ccccc2)CC1=O (stereo not given) | + | .
Cc1c(Cl)cccc1S(=O)(=O)N1CCC(Cn2c(C)nc3ccccc32)CC1 | + | i
CC(C)(C)n1nc2c(c1-n1cccc1)CN(C(=O)Cn1c(=O)oc3ccccc31)C2 | i | i
COc1cccc2sc(NC(=O)c3cc(C)n(C)n3)nc12 | + | i
O=C(Nc1cccc([N+](=O)[O-])c1)c1ccc(=O)n(Cc2cccc([N+](=O)[O-])c2)c1 | i | i
COc1ccc(OC)c2c1sc(=NC(=O)c1cc(C)no1)n2C | i | i
COc1ccc(OC)c(S(=O)(=O)Nc2ccc(CC(=O)N(C)C)cc2)c1 | i | i
CSc1ccccc1NC(=O)c1ccc(=O)n(Cc2ccccc2Cl)c1 | + | i
Cc1cc(C)c(NC2=C/C(=N/S(=O)(=O)c3cccs3)c3ccccc3C2=O)c(C)c1 | + | .
CC(C)C(=O)Nc1ccc(S(=O)(=O)Nc2ccc(CC(=O)N3CCC(O)CC3)cc2)cc1 | i | i
O=C(C1=COCCO1)N(CCN1CCOCC1)c1nc2ccccc2s1 | i | .
Cn1c(=O)c2c(nc(N3CCOCC3)n2CCSc2nc3ccccc3s2)n(C)c1=O | i | .
COC(=O)c1ccc2c(=O)n(CCC(=O)N3CCC(Cc4ccccc4)CC3)c(=S)[nH]c2c1 | i | i
COc1ccc(-c2cc(C(F)(F)F)nc(SCC(=O)N3CCCC3)n2)cc1OC | i | .
